Where “and” joins values, the source holds several entries; their conditions need not be identical. Identical values can stand only once. Results filed as inconclusive are left out. A call without a number means that no potency is given here. More than one record can exist for a structure, and the calls need not agree. Calls of active or inactive are those of the source. Calls come from the whole dose curve; as a rule, active = well fitted curve in the direction sought with a large enough effect; inconclusive = small, poorly fitted or top-dose-only effect, or another doubt; inactive = no such curve, though single readings can be large; an effect the other way counts as inactive or inconclusive.
Assays:
[1] = tested on: HaCat; assay: Cytotoxic Profiling of Annotated Libraries Using Quantitative High-Throughput Screening (AID 1296008); details: Five cell lines viability, CellTiter-Glo ATP luminescence, 48-72 h; max response: stronger effect = lower value; note: nearly all actives have a fitted effect of over 60% in size
How it was run: (§1)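 Compounds were pin-transferred onto cells and incubated 48 or 72 hr at 37 degree Celsius, 95% humidity. CellTiter-Glo was added, plates sat 10 min at room temperature, then ATP-coupled luminescence was imaged as the viability read-out.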

[2] = tested on: KB-3-1; assay: as above; details: Five cell lines viability, CellTiter-Glo ATP luminescence, 48-72 h; max response: stronger effect = lower value
How it was run: as §1

[3] = tested on: NIH3T3; assay: as above; details: Five cell lines viability, CellTiter-Glo ATP luminescence, 48-72 h; max response: stronger effect = lower value
How it was run: as §1

[4] = tested on: HACAT; assay: qHTS assay to identify novel small-molecules to repurpose for Merkel cell carcinoma treatment (AID 1296009); details: MCC and control cell lines, CellTiter-Glo viability, 72 h; note: nearly all actives have a fitted effect of over 60% in size
How it was run: (§2)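 Cells exposed to NPC (8-point) and MIPE (11-point) compound dilutions for 72 hr at 37 degree celsius; viability read by CellTiter-Glo luminescence, normalized to no-cell and DMSO in-plate controls.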

[5] = tested on: HEK293T; assay: as above; details: MCC and control cell lines, CellTiter-Glo viability, 72 h
How it was run: as §2

[6] = tested on: MCC-13; assay: as above; details: MCC and control cell lines, CellTiter-Glo viability, 72 h; series mostly up to 46 µM
How it was run: as §2

[7] = tested on: MCC-26; assay: as above; details: MCC and control cell lines, CellTiter-Glo viability, 72 h; series mostly up to 46 µM
How it was run: as §2

[8] = tested on: MKL-1; assay: as above; details: MCC and control cell lines, CellTiter-Glo viability, 72 h; series mostly up to 46 µM
How it was run: as §2

[9] = tested on: MKL-2; assay: as above; details: MCC and control cell lines, CellTiter-Glo viability, 72 h; series mostly up to 46 µM
How it was run: as §2

[10] = tested on: WaGa; assay: as above; details: MCC and control cell lines, CellTiter-Glo viability, 72 h; series mostly up to 46 µM
How it was run: as §2

[11] = tested on: C33A; assay: Primary qHTS to identify gynecologic anti-cancer compounds using libraries of approved drugs and bioactive compounds (AID 1345084); details: Gynecologic cancer cell panel viability, ATPlite luminescence, 48 h; series mostly up to 57.5 µM; note: nearly all actives have a fitted effect of over 55% in size
How it was run: (§3)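 48 h compound exposure at 37 C, 5% CO2; five-point qHTS. ATPlite luminescence readout of cell ATP.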

[12] = tested on: CAOV3; assay: as above; details: Gynecologic cancer cell panel viability, ATPlite luminescence, 48 h; series mostly up to 57.5 µM
How it was run: as §3

[13] = tested on: CASKI; assay: as above; details: Gynecologic cancer cell panel viability, ATPlite luminescence, 48 h; series mostly up to 57.5 µM
How it was run: as §3

[14] = tested on: Es-2; assay: as above; details: Gynecologic cancer cell panel viability, ATPlite luminescence, 48 h; series mostly up to 57.5 µM
How it was run: as §3

[15] = tested on: Hek293T; assay: as above; details: Gynecologic cancer cell panel viability, ATPlite luminescence, 48 h, control line for the selectivity index; series mostly up to 57.5 µM
How it was run: as §3

[16] = tested on: JEG-3; assay: as above; details: Gynecologic cancer cell panel viability, ATPlite luminescence, 48 h; series mostly up to 57.5 µM
How it was run: as §3

[17] = tested on: OV90; assay: as above; details: Gynecologic cancer cell panel viability, ATPlite luminescence, 48 h; series mostly up to 57.5 µM
How it was run: as §3

[18] = tested on: UISO; assay: qHTS assay to identify novel small-molecules to repurpose for Merkel cell carcinoma treatment (AID 1296009); details: MCC and control cell lines, CellTiter-Glo viability, 72 h; series mostly up to 46 µM; note: nearly all actives have a fitted effect of over 60% in size
How it was run: as §2

[19] = tested on: HeLa; assay: Primary qHTS to identify gynecologic anti-cancer compounds using libraries of approved drugs and bioactive compounds (AID 1345084); details: Gynecologic cancer cell panel viability, ATPlite luminescence, 48 h; series mostly up to 57.5 µM; note: nearly all actives have a fitted effect of over 55% in size
How it was run: as §3

[20] = tested on: NIH3T3; assay: qHTS assay to identify novel small-molecules to repurpose for Merkel cell carcinoma treatment (AID 1296009); details: MCC and control cell lines, CellTiter-Glo viability, 72 h; at 44.8 µM (top of the series) unless noted; note: nearly all actives have a fitted effect of over 60% in size
How it was run: as §2

[21] = at 44.8 µM (top of the series) unless noted
Potency is the fitted concentration of half-maximal effect.

SMILES: CC(C)OC(=O)OCOP(=O)(CO[C@H](C)Cn1cnc2c(N)ncnc21)OCOC(=O)OC(C)C
- outcome [1]: inactive
- outcome [2]: inactive
- max response [3]: -4.05% (inactive) and -25.8% (inactive)
- outcome [4, 21]: inactive
- outcome [5, 21]: inactive
- Potency [6]: inactive
- Potency [7]: inactive
- Potency [8]: inactive
- Potency [9]: inactive
- Potency [10]: inactive
- Potency [11]: inactive
- Potency [12]: inactive
- Potency [13]: inactive
- Potency [14]: inactive
- Potency [15]: inactive
- Potency [16]: inactive
- Potency [17]: inactive

SMILES: NNC(=O)c1ccncc1
- outcome [1]: inactive
- max response [2]: -14.7% (inactive) and 6.97% (inactive)
- max response [3]: 1.44% (inactive)
- outcome [4, 21]: inactive
- Potency [6]: inactive
- Potency [8]: inactive
- Potency [18]: inactive
- Potency [10]: inactive
- Potency [11]: inactive
- Potency [12]: inactive
- Potency [13]: inactive
- Potency [14]: inactive
- Potency [19]: inactive
- Potency [15]: inactive
- Potency [16]: inactive
- Potency [17]: inactive

SMILES: CC(C)Cn1cnc2c(N)nc3ccccc3c21
- max response [1]: -15.1% (inactive) and -54.5% (inactive)
- max response [2]: -6.03% (inactive) and -18.1% (inactive)
- max response [3]: -4.24% (inactive) and -9.09% (inactive)
- Potency [6]: inactive
- Potency [7]: inactive
- Potency [8]: inactive
- Potency [9]: inactive
- Potency [18]: inactive
- Potency [10]: inactive and 20.9 µM (active)
- Potency [11]: inactive
- Potency [12]: inactive
- Potency [13]: inactive
- Potency [14]: inactive
- Potency [15]: inactive
- Potency [16]: inactive
- Potency [17]: inactive

SMILES: CC(C)C[C@H](NC(=O)[C@H](CCc1ccccc1)NC(=O)CN1CCOCC1)C(=O)N[C@@H](Cc1ccccc1)C(=O)N[C@@H](CC(C)C)C(=O)[C@@]1(C)CO1
- Potency [1]: 332 nM (active)
- Potency [2]: 1.84 µM (active) and 132 nM (active)
- Potency [3]: 299 nM (active) and 235 nM (active)
- Potency [6]: 84.1 nM (active) and 418 nM (active)
- Potency [7]: 0.105 µM (active)
- Potency [8]: 5.3 nM (active) and 37.2 nM (active)
- Potency [9]: 1.1 nM (active) and 14.8 nM (active)
- Potency [18]: 18.8 nM (active) and 59 nM (active)
- Potency [10]: 4.7 nM (active) and 29.6 nM (active)
- Potency [11]: 0.316 µM (active)
- Potency [13]: 0.316 µM (active)
- Potency [14]: 0.316 µM (active)
- Potency [19]: 0.794 µM (active)
- Potency [15]: 0.251 µM (active)
- Potency [16]: inactive
- Potency [17]: 0.251 µM (active)

SMILES: C[C@]12C=CC(=O)C=C1CC[C@@H]1[C@@H]2C(=O)C[C@@]2(C)[C@H]1CC[C@]2(O)C(=O)CO
- max response [1]: -8.77% (inactive) and -10.7% (inactive)
- max response [2]: 9.07% (inactive) and 4.76% (inactive)
- max response [3]: -5.75% (inactive)
- outcome [3]: inactive
- Potency [6]: inactive
- Potency [7]: inactive
- Potency [8]: inactive
- Potency [9]: inactive
- outcome [20]: inactive
- Potency [18]: inactive
- Potency [10]: inactive
- Potency [11]: inactive
- Potency [12]: inactive
- Potency [13]: inactive
- Potency [14]: inactive
- Potency [15]: inactive
- Potency [16]: inactive
- Potency [17]: inactive

SMILES: O=c1oc2c(O)c(O)cc3c(=O)oc4c(O)c(O)cc1c4c23
- max response [1]: 0.0618% (inactive) and -16.9% (inactive)
- max response [2]: -24.2% (inactive) and 0.262% (inactive)
- max response [3]: 2.17% (inactive)
- outcome ([5]; at 17.4 µM (top of the series)): inactive
- outcome ([5]; at 44.8 µM (top of the series)): inactive
- Potency [6]: inactive
- Potency [7]: inactive
- Potency [8]: inactive
- Potency [9]: inactive
- Potency [18]: inactive
- Potency [10]: inactive
- Potency [11]: inactive
- Potency [12]: inactive
- Potency [13]: inactive
- Potency [14]: inactive
- Potency [19]: inactive
- Potency [15]: inactive
- Potency [16]: inactive
- Potency [17]: inactive

SMILES: CC(=O)Oc1ccccc1C(=O)Nc1ncc([N+](=O)[O-])s1
- outcome [1]: inactive
- max response [2]: -5.17% (inactive) and -18.8% (inactive)
- outcome [3]: inactive
- outcome ([4]; at 44.8 µM (top of the series)): inactive
- outcome ([4]; at 92 µM (top of the series)): inactive
- Potency [6]: inactive
- Potency [8]: inactive
- outcome [20]: inactive [at 92 µM]
- Potency [10]: inactive and 16.8 µM (active)
- Potency [11]: inactive
- Potency [12]: inactive
- Potency [13]: inactive
- Potency [16]: inactive
- Potency [17]: inactive

SMILES: CCC(=O)O[C@]1(C(=O)CCl)[C@@H](C)C[C@H]2[C@@H]3CCC4=CC(=O)C=C[C@]4(C)[C@@]3(F)[C@@H](O)C[C@@]21C
- max response [1]: -4.36% (inactive) and -8.18% (inactive)
- max response [2]: -5.78% (inactive) and 1.04% (inactive)
- max response [3]: -2.25% (inactive)
- outcome [3]: inactive
- Potency [6]: inactive
- Potency [8]: inactive
- Potency [9]: inactive
- outcome [20]: inactive
- Potency [18]: inactive
- Potency [10]: inactive
- Potency [11]: inactive
- Potency [12]: inactive
- Potency [13]: inactive
- Potency [14]: inactive
- Potency [19]: inactive
- Potency [15]: inactive
- Potency [16]: inactive
- Potency [17]: inactive

SMILES: CCC(C)(C)c1ccc(CC(C)CN2C[C@@H](C)O[C@@H](C)C2)cc1 (some centres not stated)
- outcome [1]: inactive
- max response [2]: 0.53% (inactive) and -5.13% (inactive)
- max response [3]: 3.97% (inactive) and -6% (inactive)
- outcome [4, 21]: inactive
- Potency [6]: inactive
- Potency [7]: inactive
- Potency [8]: inactive
- Potency [9]: inactive
- Potency [18]: inactive
- Potency [10]: inactive
- Potency [11]: inactive
- Potency [12]: inactive
- Potency [13]: inactive
- Potency [14]: inactive
- Potency [15]: inactive
- Potency [16]: inactive
- Potency [17]: inactive

SMILES: Nc1nc(=S)c2[nH]cnc2[nH]1
- Potency [1]: 1.5 µM (active) and 4.69 µM (active)
- Potency [2]: 5.17 µM (active) and 3.66 µM (active) and 1.32 µM (active)
- Potency [3]: 841 nM (active) and 3.32 µM (active)
- Potency [6]: 4.22 µM (active)
- Potency [7]: 20.9 µM (active)
- Potency [8]: 2.37 µM (active) and 23.5 µM (active)
- Potency [9]: 7.5 µM (active)
- Potency [18]: 1.33 µM (active)
- Potency [10]: 3.35 µM (active) and 10.5 µM (active)
- Potency [13]: 3.55 µM (active)
- Potency [14]: 7.08 µM (active)
- Potency [19]: 1.41 µM (active)
- Potency [16]: 3.16 µM (active)
- Potency [17]: 8.91 µM (active)

SMILES: Cc1ccc(S(=O)(=O)N[C@@H](Cc2ccccc2)C(=O)CCl)cc1
- outcome [1]: inactive
- max response [2]: 6.1% (inactive)
- outcome [3]: inactive
- outcome [4, 21]: inactive
- Potency [6]: inactive
- Potency [7]: inactive
- outcome [20]: inactive
